# The list is not random: actives were taken first. Their share in the collection is about 2%.
# PGE2 EP2 inh = inhibitors of human EP2 prostaglandin E2 receptor. inhibition, % at 25 µM. P43116. 260,000 compounds, 0.52% hits. C6 glioma cells expressing human EP2, cAMP TR-FRET; cells stimulated with saturating PGE2;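 active means percent inhibition above 40 after rounding to a whole number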;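 further: rat C6 glioma host cells with rolipram phosphodiesterase inhibitor present; the protocol text gives 20 µM as final concentration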
# EP2 mod = modulators of human EP2 prostaglandin E2 receptor | EP2-expressing cells, cAMP HTRF FRET, PGE2 co-stimulation | AID 940 | induction, % at 25 µM | 260,000 compounds, 0.83% hits | P43116;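 active means compounds whose cAMP rise, as percent of the full-agonist control response, exceeds 60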;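 further: rat C6 glioma line stably carrying human EP2 under a CMV promoter; the protocol text gives 20 µM as final concentration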
# S1P4 antagonist = blocks the human S1P4 receptor | O95977 | S1P4-expressing cells, antagonist mode, reporter read-out | inhibition, % at 4.98 µM | 220,000 compounds, 0.26% hits | AID 1510; in the data active means inhibition above about 29%
# S1P3 antagonist = antagonists of human S1P3 receptor | Q99500 | CHO S1P3 NFAT-BLA reporter, FRET fluorescence, antagonist mode | inhibition, % at 4.98 µM | 170,000 compounds, 0.27% hits | AID 485;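 active means inhibition above the plate cutoff, the mean inhibition of test wells on that plate plus 3 SD, cut at about 28% in these data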;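 further: cells challenged with S1P at its EC80 of 0.8 µM; blue over green emission ratio from cleaved BLA substrate after 4 h stimulation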
# Target sequence (Q99500 whole entry, looked up): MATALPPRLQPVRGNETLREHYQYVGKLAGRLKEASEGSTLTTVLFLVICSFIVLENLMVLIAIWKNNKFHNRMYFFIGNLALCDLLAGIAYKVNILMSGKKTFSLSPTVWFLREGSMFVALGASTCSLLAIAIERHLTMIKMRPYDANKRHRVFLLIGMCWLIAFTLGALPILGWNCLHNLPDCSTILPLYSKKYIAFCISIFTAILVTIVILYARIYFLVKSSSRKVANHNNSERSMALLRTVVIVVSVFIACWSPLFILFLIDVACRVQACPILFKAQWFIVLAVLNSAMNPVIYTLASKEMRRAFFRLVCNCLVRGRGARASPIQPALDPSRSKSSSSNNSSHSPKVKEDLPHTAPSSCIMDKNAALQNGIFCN
# S1P4 ag = activates the human S1P4 receptor | O95977 | 220,000 compounds, 0.35% hits | S1P4-expressing cell line, agonist reporter assay | activation, % at 4.98 µM; in the data active means activation above about 11%
# Hits are given with their value; 0 = inactive; - = no result given; ! = not confirmed by another sample.
SMILES,PGE2 EP2 inh,EP2 mod,S1P4 antagonist,S1P3 antagonist,S1P4 ag
O=c1oc2c(CN3CCOCC3)c(O)ccc2c2c1CCC2,0,0,0,0,0
Nc1nc(-c2cc(-c3cccc4ccccc34)nc(N)n2)cc(-c2cccc3ccccc23)n1,57,0,-,-,-
O=C(NCc1ccc2c(c1)OCO2)C1CCN(c2ccc(S(=O)(=O)N3CCOCC3)cc2)CC1,0,0,-,-,-
COc1ccc(-c2cc(C)nc(N)c2C#N)cc1OC,0,0,-,-,-
CCc1cc2c(C)cc(C)cc2nc1SCC(=O)NCc1ccc2c(c1)OCO2,0,72,-,-,-
CCn1c2cc(C)sc2c2cnn(CC(=O)NCc3cccc(OC)c3)c(=O)c21,-,0,-,-,-
Cc1ccc2c(c1)N(CC(=O)N1c3ccccc3Sc3ccccc31)C(=O)CO2,0,63.2,-,-,-
Cc1ccc(CN(CCCn2ccnc2)Cc2cccc(C(F)(F)F)c2)o1,0,0,-,-,-
CN1C(C(=O)Nc2ccccn2)=C(O)c2ccccc2S1(=O)=O,0,0,0,0,0
Cc1cc(C)c2nc(SCC(=O)NCc3ccc4c(c3)OCO4)cc(C)c2c1,0,0,-,-,-
O=C1CC(N2CCN(c3ccc(F)cc3)CC2)C(=O)N1Cc1cccs1 (centres undefined),0,0,0,0,0
COC(=O)c1cc([N+](=O)[O-])c(-n2cncn2)c([N+](=O)[O-])c1,77,0,0,0,0
CC(C)c1nc2sc3c(NCc4ccccc4)ncnc3c2c2c1COC(C)(C)C2,0,0,0,-,0
O=C(c1ccc(-c2ccccc2)cc1)N1CCN(c2nc3ccccc3o2)CC1,0,0,0,53,0
COc1cccc(C2=NN(C(=O)CCC(=O)O)C(c3cccs3)C2)c1 (centres undefined),0,0,-,-,-
CCOCc1nnc(NC(=O)CC(C)c2ccccc2)s1 (centres undefined),0,0,-,-,-
Cc1ccc(Nc2nc(CSc3nnc(-c4ccccc4)n3C)cs2)cc1,0,0,0,0,0
CN1C2CC(OC(=O)[C@H](CO)c3ccccc3)CC1C1OC12 (some centres undefined),0,0,-,-,-
CCCCN(CCCC)c1nc(-c2ccncc2)nc2ccccc12,0,68,0,0,0
O=C(Nc1ccc(-c2noc(CCc3ccccc3)n2)cc1)c1cccnc1,76,0,0,0,0
COc1ccccc1C1(NC(=O)Cc2nc(C)sc2-c2ccccc2)CCCC1,0,0,-,-,-
Cc1ccc2cc(CN(CCCO)C(c3nnnn3C(C)(C)C)C(C)C)c(=O)[nH]c2c1 (centres undefined),0,0,-,-,-
CC(=O)c1cccc(Nc2nc(-c3ccc(O)cc3O)cs2)c1,69.5,0,-,-,-
COc1cccc(C(=O)Nc2ccc(-c3nc4ccccc4o3)c(O)c2)c1,0,0,0,0,0
O=C1NN(c2ccccc2)C(=O)/C1=C\c1cccc(OC(=O)c2cccs2)c1,40,0,0,-,0
SMILES,PGE2 EP2 inh,EP2 mod,S1P4 antagonist,S1P3 antagonist,S1P4 ag
O=C(COC(=O)c1cccnc1)Nc1cc(C(F)(F)F)ccc1Cl,0,0,-,-,-
O=C(Nc1nn[nH]n1)c1nc(-c2ccccc2)cc(=O)[nH]1,55,0,-,-,-
O=C(Nc1ccccc1N1CCCCC1)c1ccco1,0,64,0,-,0
COc1ccc(NC(=S)NCCc2ccc(Cl)cc2)c(OC)c1,58,0,0,-,0
O=C(O)/C=C/c1cccc(NC(=O)c2ccccc2)c1,0,93,0,0,0
CC(C)NC(=O)CSc1nnc(-c2ccco2)n1C,0,0,-,-,-
CCCSc1nc2sc3c(c2c(=O)n1CC)CC(C)(C)OC3,0,0,0,0,0
CC(C)C(c1nnnn1Cc1ccccc1)N(Cc1ccco1)Cc1cccs1 (centres undefined),0,0,0,0,0
O=C(Nc1cccc(-c2nc3ccccc3o2)c1)c1cccnc1,0,0,0,0,0
COc1ccc(-n2c(SCC(=O)N(C(C)C)C(C)C)nnc2-c2ccncc2)cc1,0,0,-,-,-
Cc1cc2cc(CN(Cc3ccccc3)S(=O)(=O)c3cccc4nsnc34)c(=O)[nH]c2cc1C,0,0,-,-,-
CC(C)Cn1c(=O)[nH]c(=O)c2c(C(F)(F)F)cc(-c3ccccc3)nc21,0,65.7,0,0,0
O=Nc1c(O)n(Cc2cccc(C(F)(F)F)c2)c2ccccc12,0,64,0,0,0
Nc1nc(/C=C/c2c[nH]c3ccccc23)nc(-c2ccccc2O)n1,91,0,-,-,-
Nc1nc2c(C(=O)NCc3cccs3)nnn2c2cccc(Cl)c12,49,0,-,-,-
COc1cccc(C(=O)OCC(=O)N2CCc3ccccc32)c1,0,0,-,-,-
O=C(OCn1ncc(Cl)c(Cl)c1=O)c1cccc(C(F)(F)F)c1,0,0,34.0,-,0
CCOc1ccc2cc(C#N)c(SCC(=O)Nc3nnc(CC)s3)nc2c1,0,73.1,-,-,-
CCC(=O)OCN1C(=O)C=CC1=O,82.1,0,-,-,-
O=C(Nc1ccc(Oc2ccccc2)cc1)c1snc2c(=O)[nH]cnc12,0,0,-,-,-
CCCC(c1nnnn1C(C)(C)CC)N1CCN(c2ccccc2)CC1 (centres undefined),0,0,-,-,-
CCc1nc2sc3c(c2c(=O)n1CCO)CCCC3,0,0,-,-,-
CCOc1ccccc1NC(=S)Nc1ncccc1C,41,0,0,0,0
CCCC(c1nnnn1C(C)(C)C)N(Cc1cc2cc(C)ccc2[nH]c1=O)C1CCCCC1 (centres undefined),0,65.9,-,-,-
Cc1ccccc1CSCCNC(=O)CN1C(=O)c2ccccc2S1(=O)=O,0,0,-,-,-
SMILES,PGE2 EP2 inh,EP2 mod,S1P4 antagonist,S1P3 antagonist,S1P4 ag
CCSc1nc(-c2cccs2)nc2ccccc12,0,64.2,0,0,0
CN(C)CCCN1CCC2(CCC(C(C)(C)C)CC2)CC1,51.0,0,-,-,-
CC1(C)CC(=O)CC(=Nc2ccc(C(=O)O)cc2)C1,0,0,0,103.2,0
CC(=O)Nc1cccc(NC(=O)Cc2cccs2)c1,0,0,-,-,-
NNC(=O)/C(=C/c1ccc2c(c1)OCO2)NC(=O)c1ccccc1Br,0,0,-,-,-
O=C(COc1ccccc1)Nc1ccccc1N1CCCCC1,0,64!,0,0,0
CCc1ccc2[nH]c(=O)c(CN(Cc3cccs3)C(CC)c3nnnn3C(C)(C)CC)cc2c1 (centres undefined),0,60.8,-,-,-
Cc1ccc(C(c2nnnn2C(C)(C)C)N(Cc2ccco2)Cc2cccs2)cc1 (centres undefined),0,0,0,90,0
O=C(NC1CCCC1)C(c1ccccc1F)N(Cc1ccc2c(c1)OCO2)C(=O)c1ccco1 (centres undefined),0,0,-,-,-
O=c1ccc2[n+]([O-])c3ccc(O)cc3oc-2c1,83,0,0,0,0
Oc1c(CN2CCN(c3ccccc3)CC2)cc(Br)c2cccnc12,40.9!,0,0,0,0

# Bioassay records as filed in PubChem BioAssay.
